Where “and” joins values, the source holds several entries; their conditions need not be identical. Equal values may be shown once. Compounds without any hit were thinned out: in the full panel of roughly 83,000, 20% have a hit.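 The endpoint reported here, percent growth, reads 100 for growth as untreated, 0 for no net growth and -100 for all cells dead.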 Calls of active or inactive are those of the source. How the source made its calls: active means growth percent below 10; inactive means the rest.

Here are results for twelve molecules from PubChem BioAssay (NCI).

Test systems include SN12C renal; UO-31 renal; TK-10 renal; ACHN renal; CAKI-1 renal; A498 renal; CCRF-CEM leukemia; MOLT-4 leukemia; SR leukemia; RPMI-8226 leukemia; OVCAR-8 ovarian; OVCAR-5 ovarian; OVCAR-4 ovarian; SK-OV-3 ovarian; IGROV1 ovarian; OVCAR-3 ovarian; HS 578T breast; NCI/ADR-RES ovarian.
Holding throughout (test): NCI-60 one-dose screen, 48 h (100 = growth as untreated, 0 = no growth, -100 = all killed)
Common to all, as to conditions: 10 µM unless noted

`CCCCCCCCc1cc(Cl)c(O)c(Cl)c1`: the growth in the experiment with SN12C renal was 103% (inactive); in the experiment on UO-31 renal, 97.2% (inactive); in the experiment with TK-10 renal, 113% (inactive); in the experiment on ACHN renal, 103% (inactive); with CAKI-1 renal, 89.6% (inactive); in the experiment with A498 renal it was 108% (inactive). In addition, the growth in the experiment on CCRF-CEM leukemia was 111% (inactive); in the experiment with MOLT-4 leukemia it was 98.2% (inactive); in the experiment on SR leukemia, 83.1% (inactive); in the experiment with RPMI-8226 leukemia, 98.3% (inactive); with OVCAR-8 ovarian, 103% (inactive); in the experiment on OVCAR-5 ovarian, 101% (inactive). The growth in the experiment with OVCAR-4 ovarian is 115% (inactive); in the experiment on SK-OV-3 ovarian, 101% (inactive); in the experiment with IGROV1 ovarian, 133% (inactive); in the experiment with OVCAR-3 ovarian, 101% (inactive); in the experiment with HS 578T breast, 98.7% (inactive); in the experiment with NCI/ADR-RES ovarian it was 103% (inactive).

As for `Cc1onc(-c2ccccc2)c1C(=O)N/N=C/c1cc(Cl)cc(Cl)c1O`, the growth was 33.1% (inactive) in the experiment on SN12C renal; 1.5% (active) in the experiment on UO-31 renal; 40.1% (inactive) in the experiment on TK-10 renal; 22.1% (inactive) in the experiment on ACHN renal; 8.2% (active) in the experiment with CAKI-1 renal; 81.2% (inactive) with A498 renal. For the same molecule, the growth was 21.9% (inactive) with CCRF-CEM leukemia; 19.2% (inactive) in the experiment on MOLT-4 leukemia; 18.5% (inactive) with SR leukemia; 39.6% (inactive) in the experiment on RPMI-8226 leukemia; 31.1% (inactive) with OVCAR-8 ovarian; 32.1% (inactive) in the experiment on OVCAR-4 ovarian. The growth with SK-OV-3 ovarian was 47.6% (inactive); in the experiment on IGROV1 ovarian, 23.2% (inactive); in the experiment on OVCAR-3 ovarian it was 25.2% (inactive); with HS 578T breast, 80% (inactive); with NCI/ADR-RES ovarian, 17.1% (inactive).

Take `CCCC[n+]1c(/C=C\c2c(OC)cc(OC)cc2OC)ccc2ccccc21`: the growth is 3.62% (active) with SN12C renal; 1.45% (active) with UO-31 renal; -12.7% (active) in the experiment on TK-10 renal; 9.92% (active) in the experiment on ACHN renal; -41.6% (active) with CAKI-1 renal; -23.4% (active) in the experiment on A498 renal. The growth in the experiment on CCRF-CEM leukemia was 1.26% (active); with MOLT-4 leukemia, -22.5% (active); in the experiment on SR leukemia it was -34.6% (active); with RPMI-8226 leukemia, -25.6% (active); in the experiment on OVCAR-8 ovarian it was -27.7% (active); in the experiment with OVCAR-5 ovarian, 24.3% (inactive). Besides, the growth with OVCAR-4 ovarian is 9.07% (active); in the experiment with SK-OV-3 ovarian, -14.3% (active); with IGROV1 ovarian it was 9.69% (active); in the experiment on OVCAR-3 ovarian, -16.7% (active); with HS 578T breast, 16.4% (inactive); with NCI/ADR-RES ovarian, 76.8% (inactive).

With `CN(C)c1ccc(/C=C/c2nccc3ccccc23)cc1`, the growth in the experiment with SN12C renal is 75.6% (inactive); with UO-31 renal it was 58.4% (inactive); with TK-10 renal it was 88.2% (inactive); with ACHN renal, 87.1% (inactive); in the experiment on CAKI-1 renal, 73.6% (inactive); in the experiment with MOLT-4 leukemia, 99.9% (inactive). Besides, the growth in the experiment with RPMI-8226 leukemia is 72% (inactive); in the experiment on OVCAR-8 ovarian, 87.9% (inactive); with OVCAR-5 ovarian, 89.4% (inactive); with OVCAR-4 ovarian it was 103% (inactive); in the experiment on SK-OV-3 ovarian, 99.2% (inactive); in the experiment on IGROV1 ovarian, 78.5% (inactive). The figures for the growth in the experiment on OVCAR-3 ovarian, in the experiment with HS 578T breast and in the experiment on NCI/ADR-RES ovarian were 81.6% (inactive), 94.1% (inactive) and 78.4% (inactive), respectively.

On to `CC1=CC[C@@H]2[C@@H](CC[C@@]2(C)O)C(C)(C)[C@H]1CC[C@@H]1[C@@]2(C)CCC(=O)C(C)(C)O[C@@H]2CC[C@]1(C)O`, for which, in the experiment on TK-10 renal, the growth was 10.2% [100 µM] (inactive) and -99.3% [100 µM] (active).

With `CC(C)=C1C=C2CC[C@@H]3[C@](C)(CCC[C@@]3(C)C(=O)O)[C@H]2CC1`, the growth in the experiment with SN12C renal was 106% (inactive); with UO-31 renal, 88.9% (inactive); in the experiment on TK-10 renal, 93.2% (inactive); in the experiment with ACHN renal it was 104% (inactive); in the experiment on CAKI-1 renal, 99.6% (inactive); in the experiment with A498 renal it was 109% (inactive). Moreover, the growth in the experiment with CCRF-CEM leukemia was 106% (inactive); with MOLT-4 leukemia, 96.6% (inactive); in the experiment with SR leukemia, 99% (inactive); with RPMI-8226 leukemia, 107% (inactive); in the experiment on OVCAR-8 ovarian, 100% (inactive); in the experiment on OVCAR-5 ovarian it was 96.8% (inactive). Further, the growth in the experiment on OVCAR-4 ovarian is 94.4% (inactive); with SK-OV-3 ovarian, 105% (inactive); in the experiment on IGROV1 ovarian, 103% (inactive); in the experiment with OVCAR-3 ovarian, 98.9% (inactive); in the experiment on HS 578T breast, 110% (inactive); with NCI/ADR-RES ovarian, 100% (inactive).

As to `CCOc1cc2c(cc1O)/C(=N\OC)C[C@@H]1[C@@H]2CC[C@]2(C)[C@@H](O)CC[C@@H]12`, the growth in the experiment with TK-10 renal was -12.5% [100 µM] (active) and -99.5% [100 µM] (active).

Turning to `CCN1CCCC(Nc2cc(C)nc(/N=C(/N)Nc3ccc(Cl)c(Cl)c3)n2)C1` (stereo not given), the growth with SN12C renal was 1.64% (active); in the experiment with UO-31 renal, -81.4% (active); in the experiment on TK-10 renal it was -88.6% (active); in the experiment on ACHN renal it was -25.1% (active); in the experiment with CAKI-1 renal it was -40.6% (active); in the experiment on A498 renal it was -49.1% (active). The growth in the experiment with CCRF-CEM leukemia was -16.4% (active); in the experiment with MOLT-4 leukemia it was -35.4% (active); in the experiment on SR leukemia, -60.3% (active); with RPMI-8226 leukemia, -31.6% (active); with OVCAR-8 ovarian, -21.5% (active); with OVCAR-5 ovarian, 13% (inactive). Further, the growth is -17.3% (active) in the experiment on OVCAR-4 ovarian; 6.57% (active) with SK-OV-3 ovarian; 14.5% (inactive) in the experiment on IGROV1 ovarian; -49% (active) in the experiment with OVCAR-3 ovarian; -37.8% (active) in the experiment on HS 578T breast; 17.2% (inactive) with NCI/ADR-RES ovarian.

Take `CC(O)C(O)C(O)C(O)C(O)C(=O)NNc1ccccc1` (stereo not given): the growth with SN12C renal is 90.5% (inactive); with UO-31 renal, 70.6% (inactive); with TK-10 renal, 110% (inactive); with ACHN renal it was 67% (inactive); in the experiment on CAKI-1 renal it was 77.1% (inactive); with A498 renal it was 69.7% (inactive). Besides, the growth with CCRF-CEM leukemia was 59.6% (inactive); in the experiment on MOLT-4 leukemia it was 101% (inactive); with SR leukemia, 49.7% (inactive); in the experiment with RPMI-8226 leukemia it was 99.1% (inactive); in the experiment with OVCAR-8 ovarian it was 96.4% (inactive); in the experiment with OVCAR-4 ovarian it was 96.5% (inactive). In addition, the growth with SK-OV-3 ovarian was 99.5% (inactive); with IGROV1 ovarian, 80% (inactive); in the experiment with OVCAR-3 ovarian, 99.4% (inactive); in the experiment with HS 578T breast, 91.2% (inactive); with NCI/ADR-RES ovarian it was 84.2% (inactive).

In the case of `CN=C(N)N/N=C(\c1ccccc1)c1ccc(Br)cc1`, the growth with SN12C renal was 16.2% (inactive); with TK-10 renal it was 21.6% (inactive); with ACHN renal it was 21.5% (inactive); in the experiment with CAKI-1 renal, 0.888% (active); in the experiment with A498 renal it was -19.2% (active); with CCRF-CEM leukemia it was 2.24% (active). For the same molecule, the growth in the experiment on MOLT-4 leukemia was -14% (active); in the experiment on SR leukemia, -15.2% (active); with RPMI-8226 leukemia, 27.5% (inactive); with OVCAR-8 ovarian it was 1.03% (active); with OVCAR-4 ovarian, 42.1% (inactive); with SK-OV-3 ovarian, -1.99% (active). For the same molecule, the growth with IGROV1 ovarian was -7.13% (active); in the experiment with OVCAR-3 ovarian, 2.68% (active); in the experiment on HS 578T breast it was 18.4% (inactive); with NCI/ADR-RES ovarian it was 9% (active).

For the molecule `CC1(C)OCC(COC(c2ccccc2)(c2ccccc2)c2ccccc2)O1` (stereo not given), the growth with SN12C renal was 102% (inactive); in the experiment with TK-10 renal, 88.5% (inactive); in the experiment on ACHN renal, 97.6% (inactive); in the experiment on CAKI-1 renal it was 89.1% (inactive); with A498 renal, 57.2% (inactive); in the experiment with CCRF-CEM leukemia, 102% (inactive). In addition, the growth with MOLT-4 leukemia was 93.1% (inactive); in the experiment with SR leukemia, 93.6% (inactive); in the experiment with RPMI-8226 leukemia it was 105% (inactive); with OVCAR-8 ovarian, 98.4% (inactive); in the experiment on OVCAR-5 ovarian it was 98.1% (inactive); in the experiment with OVCAR-4 ovarian, 96% (inactive). In addition, the growth in the experiment with SK-OV-3 ovarian is 112% (inactive); in the experiment on IGROV1 ovarian, 108% (inactive); in the experiment with OVCAR-3 ovarian it was 102% (inactive); in the experiment on HS 578T breast it was 103% (inactive).

`CCCCCCCCCCCCNCCCc1ccccc1`: the growth with SN12C renal is 62.9% (inactive); with UO-31 renal, 60.8% (inactive); in the experiment on TK-10 renal, 104% (inactive); with CAKI-1 renal, 93% (inactive); in the experiment on A498 renal, 76.5% (inactive); in the experiment with CCRF-CEM leukemia, 48.9% (inactive). The growth was -34.3% (active) in the experiment on SR leukemia; 6.17% (active) in the experiment on RPMI-8226 leukemia; 79.3% (inactive) in the experiment with OVCAR-8 ovarian; 46.5% (inactive) in the experiment with OVCAR-4 ovarian; 103% (inactive) with SK-OV-3 ovarian; 75.4% (inactive) in the experiment with IGROV1 ovarian. The values for the growth in the experiment on OVCAR-3 ovarian, in the experiment with HS 578T breast and with NCI/ADR-RES ovarian were 83% (inactive), 88.6% (inactive) and 75.1% (inactive), respectively.
